Results taken from PubChem BioAssay (NCI).
This is part of a sample that, as a whole, favours compounds with a hit. Of some 83,000 tested, about 20% had one in any assay.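 Treatment: one concentration, 48 hours, 96-well format. Scoring: percent growth, with anything below 10 considered active.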 Unmarked numbers belong to inactive results. Activity calls are given as the source filed them.

Each molecule was assayed on HL-60(TB) leukemia (assay: NCI-60 one-dose screen, 48 h (100 = growth as untreated, 0 = no growth, -100 = all killed)). Settings: 10 µM unless noted.

For `COc1cc(OC)c(C(=O)/C=C/c2cccc(C#N)c2)c(OC)c1`, the growth was -8.6% (active).
For `NCC(=O)NS(=O)(=O)OC[C@H]1O[C@@H](n2cnc3c(N)ncnc32)[C@H](O)[C@@H]1O`, the growth was -9.28% (active).
With `CCCCCCCCCCN1CCC(N2CCCCC2)CC1` the growth was -57.7% (active).
`O=C(Nc1ccc(Oc2ccc(Nc3nc4ccccc4s3)cc2)cc1)Nc1ccc(Cl)c(C(F)(F)F)c1` was tested, and the growth was -19.3% (active).
With `C#CCNC(=O)[C@H](CC)[C@H]1CC[C@H](C)[C@H]([C@@H](C)[C@H](O)[C@H](C)C(=O)[C@H](CC)C2O[C@]3(C=CC(=O)[C@]4(CC[C@@](C)([C@H]5CC[C@](O)(CC)[C@H](C)O5)O4)O3)[C@H](C)C[C@@H]2C)O1` (stereo not given in full) the growth was 1.79% (active).
With `O=c1c2cc(F)ccc2sc2c(N3CCNCC3)nc3ccc(F)cc3c12` the growth was 3.71% (active).
With `COc1cc(NC(C)CCCN2C(=O)c3ccccc3C2=O)c2nccc(C)c2c1OC` (stereo not given) the growth was 9.5% (active).
`CC/C(=C(\c1ccc(Cl)cc1)c1ccc(OCCN2CCCCC2)cc1)c1ccc(O)cc1` was tested, and the growth was -40.4% (active).
With `CCC(C)Nc1ccc(N)cc1` (stereo not given) the growth was -9.29% (active).
`Cc1cc(NCCN(C(C)C)C(C)C)nc(/N=C(\N)Nc2ccc(Cl)c(C(F)(F)F)c2)n1` was tested, and the growth was -87.9% (active).

Compared with `CCC/C=C(/C(C)=O)C(=O)OCC`, `CSCCC(NC(=O)C(Cl)Cl)C(=O)O` (stereo not given) is higher in growth: 93.2% for the first, 98.1% for the second.

First: CO[C@@H]1[C@H](N(C)C(=O)c2ccccc2)C[C@@H]2O[C@]1(C)n1c3ccccc3c3c4c(c5c6ccccc6n2c5c31)C(=O)NC4=O
Second: COc1cc(C)cc2oc3oc(=N)c(C(=O)c4ccccc4)cc3c(=O)c12
The growth of the first is lower: 78.9% for the first, 112% for the second.

Going from `Oc1ccc(N=Cc2ccccc2O)cc1` to `NC(=S)N/N=C(/c1ccccc1)c1ccccc1N`, the growth rises from 63.3% to 73.3%.

Compared with `COc1ccc(-c2nc(SCCC(C)C)nc(Nc3ccc(C(=O)O)cc3)c2C#N)cc1`, `COc1ccc(SC2c3ccc(O)cc3Oc3nc(N)c(C#N)c(N)c32)cc1` (stereo not given) is lower in growth: 71.6% for the first, 46.9% for the second.

Going from `N#C/C(=C/N1C(=O)/C(=C/c2ccc([N+](=O)[O-])cc2)SC1=S)c1nc2ccccc2s1` to `COc1cccc(Cc2nn3cc(-c4ccccc4)nc3s2)c1`, the growth falls from 93.3% to 69.9%.

Going from `O=S1(=O)NCCCN1CCNc1nccc(-c2c(-c3cccc(O)c3)nc3sccn23)n1` to `CC(=O)c1c(C)nc(SCC(=O)Nc2ccc(Cl)cc2)n1-c1ccc(Cl)cc1`, the growth rises from 73.3% to 86.6%.

First: CCOC(=O)c1cn2ncnc(Oc3ccc(NC(=O)NC4CC4)c(Cl)c3)c2c1C
Second: CCOC(=O)C1=C(C)N=C2Sc3cccc(OC)c3N2[C@H]1c1ccccn1
The growth of the first is lower: 83.5% for the first, 105% for the second.

Compared with `CCOc1cccc(C2CC(=O)Nc3cc4c(cc32)OCO4)c1` (stereo not given), `COc1cc2c(c(OC)c1OC)CCC(c1cccc(C(=O)Nc3ccccc3Br)c1)O2` (stereo not given) is lower in growth: 90.7% for the first, 79.3% for the second.

Going from `O=C(Nc1ccc(Cl)cc1)Oc1c(Cl)c(Cl)c(Cl)c(Cl)c1Cl` to `COC(=O)CSc1ccc(Cl)cc1`, the growth falls from 98.5% to 83.8%.

Compared with `Cc1ccc([N+](=O)[O-])cc1Br`, `COc1ccc(Br)c2ccccc12` is higher in growth: 80.6% for the first, 88.4% for the second.

Compared with `COC(=O)c1nc(=S)[nH]c(C(=O)OC)c1C(=O)c1ccccn1`, `CCCCn1c(C(=O)c2c[nH]c3ccccc23)n[nH]c1=S` is lower in growth: 97.9% for the first, 90.8% for the second.

Compared with `O=C(c1ccccc1)N(CCCCl)C(=O)N(CCCCl)C(=O)c1ccccc1`, `CCN(CC)CCC(=O)c1ccc(OC)c2ccccc12` is lower in growth: 94% for the first, 44.2% for the second.

First: CC/C(=C(/c1ccc(O)cc1)c1ccc(OCCN2CCCCCC2)cc1)c1ccc(Cl)cc1
Second: CC(C)OC(=O)[C@H](C)N[P@@](=O)(OC[C@@]1(C)O[C@@H](n2cc(F)c(N)nc2=O)C[C@@H]1O[P@](=O)(N[C@@H](C)C(=O)OC(C)C)Oc1ccccc1)Oc1ccccc1
The growth of the first is lower: 53.9% for the first, 95.5% for the second.

First: Cc1cscc(C)c1=S
Second: CCN(CC)CCCN1C(=O)c2c(c(C)c3c(oc4ccc(OC)cc43)c2C)C1=O
The growth of the first is higher: 111% for the first, 97.6% for the second.

With `COC(=O)CC[C@@H](C)[C@H]1CC[C@H]2[C@@H]3CC[C@@H]4C[C@H](O)CC[C@]4(C)[C@H]3C[C@H](O)[C@]12C` the growth was 96.9%.

Molecule `Cc1cc(C)nc(SC2=C(Nc3cccc(Cl)c3)C(=O)N(Cc3ccccc3)C2=O)n1` has a growth of 18.1% [30 µM].
